Sampled rows, rich in hits. Any-hit rate of the full collection: about 19%.
MCF10A rereplic: induces DNA re-replication in MCF 10a normal breast cells. MCF 10A DNA re-replication, Hoechst nuclear intensity, 48 h. Potency, µM (top dose mostly 46.1 µM), for inactives: at the highest dose activity, positive = re-replication, usual class: activators. actives 2.9% (n = 350,000). AID 624296; also: potency is read from the fitted curve at half-maximal effect; % of control where 0% means no effect; nearly all actives have a fitted effect of over 50% in size
TDP1 cell noCPT: qHTS for Inhibitors of human tyrosyl-DNA phosphodiesterase 1 (TDP1): qHTS in cells in absence of CPT | DT40 Tdp1-/- hTDP1 cells, no CPT, ATP luminescence, 48 h | Potency, µM (titrated, usually from 46.2 µM), for inactives: top-dose activity change, negative = growth inhibition, hits mostly inhibitors | actives 15% (n = 420,000) | AID 686978, 2013; also: potency is read from the fitted curve at half-maximal effect; % is scaled to controls: 0 for no effect and ±100 for the full control effect; nearly all actives have a fitted effect of over 55% in size
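Growth of hTDP1-complemented DT40 Tdp1-knockout cells is measured by ATP luminescence after at least 48 hr compound exposure at 37 °C, with DMSO substituting for the 20 nM CPT used in the parallel screen.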
BCR signal inh: chronic active BCR signaling inhibition. Potency, µM (series often up to 46.1 µM), inactives show at the top dose activity change, negative = inhibition, usual class: inhibitors. AID 493014. actives 0.05% (n = 340,000). ABC-DLBCL IkBa-CBG/CBR reporter, luminescence ratio, 4 h; active = well fitted inhibition curve with a large enough effect in the signal ratio, with a control signal flat, not every such curve was filed as active; inconclusive = small, poorly fitted or top-dose-only effect, or effect the other way, or a change in a side signal; the % refers to the signal ratio;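 also: potency is read from the fitted curve at half-maximal effect; plate controls were basal doxycycline-induced cells for no effect and cells given 10 µM MG132 for full effect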
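Compounds up to 46 uM were incubated four hours with TMD8 cells whose green CBG68 luciferase is fused to IkappaBalpha; red CBR luminescence normalised the signal, and concentration-effect curves were fitted to fusion, red and ratio data.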
SW480 rerep: induces DNA re-replication in SW480 colon adenocarcinoma cells; SW480 DNA re-replication, Hoechst DNA content imaging, 48 h; Potency, µM (top dose mostly 46.1 µM), inactives show at the top dose re-replication activation, actives largely listed as activators; actives 1.8% (n = 340,000); AID 624297; also: potency is read from the fitted curve at half-maximal effect; % of control where 0% means no effect; nearly all actives have a fitted effect of over 55% in size
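Hoechst fluorescence of nuclei (405 nm excitation, 500-530 nm emission) measured by plate-scanning imager after 48 hr compound exposure at 37 C; re-replication scored as increased number of nuclei with elevated intensity.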
TDP1 cell CPT: growth inhibition of DT40 Tdp1-/-;hTDP1 cells with camptothecin (screen for TDP1 inhibitors) | chicken DT40 Tdp1-/-;hTDP1 cells + 20 nM CPT, ATP luminescence, 48 h | Potency, µM (top dose mostly 46.2 µM), inactives show at the top dose activity change, negative = growth inhibition, hits mostly inhibitors | actives 12% (n = 420,000) | AID 686979; also: potency is read from the fitted curve at half-maximal effect; % is scaled to controls: 0 for no effect and ±100 for the full control effect; nearly all actives have a fitted effect of over 55% in size
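Chicken DT40 Tdp1-/- cells stably complemented with human TDP1 were seeded at 400 cells/well in medium containing 20 nM camptothecin, exposed to pin-transferred compounds, and grown at 37 °C for at least 48 hr. Viability was read as ATP luminescence.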
IL1B secr inh: inflammasome signaling inhibition, IL-1 beta readout; THP-1 LPS/ATP IL-1B secretion, AlphaLISA, 16 h; active compounds read low; activity change, % at 57.5 µM; actives 4.7% (n = 360,000); in the data active = activity change below about -50%; inconclusive = mostly about -30% to -49%; also: % is scaled to controls: 0 for no effect and ±100 for the full control effect
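Secreted IL-1B measured by AlphaLISA bead assay after 16 h compound exposure of THP-1 cells; compounds (final up to 57.5 uM) added 1 h before LPS (250 ng/mL) and ATP (1.25 mM) stimulation; lower signal means less secretion.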
* = called active by the depositor; ? = inconclusive; . = no result shown; [ ] = another dose, or the depositor's remark. Unless noted, calls follow the shape of the dose curve; as a rule, active = well fitted curve in the direction sought with a large enough effect; inconclusive = small, poorly fitted or top-dose-only effect, or another doubt; inactive = no such curve, though single readings can be large; an effect the other way counts as inactive or inconclusive.

SMILES	MCF10A rereplic	TDP1 cell noCPT	BCR signal inh	SW480 rerep	TDP1 cell CPT	IL1B secr inh
COc1ccc(C2CC(=O)C=C(NCCC(C)C)C2)cc1 (stereo unspecified)	1.1%	14.6µM*	-1.6%	-1.6%	?	-20.6
COc1ccc(N2CC(NC(=O)C3CC3)CC2=O)cc1OC (stereo unspecified)	.	-6.4%	1.0%	.	9.3%	.
Oc1c(C(Nc2nc3ccccc3s2)c2ccco2)ccc2cccnc12 (stereo unspecified)	?	5.17µM*	-3.5%	?	3.66µM*	-99.2*
CCOc1cccc(C(=O)Nc2ccc(N(CC)CC)cc2)c1	18.4µM*	?	?	18.4µM*	20.6µM*	-14.1
Cc1cc(C(=O)Nc2ccc(Cl)cc2)c2ccccc2n1	-7.5%	-7.7%	?	-3.6%	1.2%	1.3
Cc1ccc(N(CC(O)Cn2c3ccccc3c3ccccc32)S(=O)(=O)c2ccc(F)cc2)cc1 (stereo unspecified)	.	20.6µM*	.	.	?	.
CN(C)S(=O)(=O)c1cc(NC(=O)CSc2nn(-c3ccc(Cl)cc3)c(=S)s2)ccc1Cl	7.3%	?	2.0%	16.4%	?	-28.5
Cc1cccc2cc(CN(CCN(C)C)C(=S)NCc3ccco3)c(=O)[nH]c12	6.7%	?	?	10.8%	-12.5%	-13.5
O=C(Cn1c(=O)nc(-c2ccccc2)c2cc(Cl)ccc21)N1CCN(c2ccc(F)cc2)CC1	.	-13.0%	.	.	15.7%	.
COc1ccccc1CNC(=O)COC(=O)c1ncc(Cl)c(Cl)c1Cl	1.3%	?	-13.3%	-0.2%	2.5%	-21.1
CC(=O)Nc1ccc(Sc2ncccc2C(=O)Nc2cc(Cl)cc(Cl)c2)cn1	?	?	-0.4%	8.8%	?	-16.9
Cc1ccc(-c2cc3nccc(-c4cc([N+](=O)[O-])ccc4O)n3n2)cc1	.	23.1µM*	.	.	23.1µM*	.
Cc1ccccc1NC(=O)CSc1ncc2c(n1)-c1ccccc1N(C)S2(=O)=O	.	-25.9%	.	.	?	.
CCC(C(=O)NCC1CCCO1)n1nc(C)c2sc3ccccc3c2c1=O (stereo unspecified)	-0.6%	?	?	-1.3%	?	-9.7
COc1ccc(OCCN2CCC(C(=O)NC(c3ccsc3)c3ccccc3C)CC2)cc1 (stereo unspecified)	.	?	.	.	?	-66.5*
C[C@H](NC(=O)c1nc[nH]c1C(=O)NCc1ccc(CNC(=O)OC(C)(C)C)cc1)C(=O)OCc1ccccc1	?	16.4µM*	?	-16.3%	20.6µM*	-5.7
O=C(CNC(=O)Cc1ccccc1)N=Nc1c(O)n(Cc2ccc3c(c2)OCO3)c2ccccc12	5.0%	-8.8%	-2.4%	-21.3%	?	?
COc1ccc(NS(=O)(=O)c2ccc(-n3cccn3)cc2)cc1OC	.	4.61µM*	-2.8%	.	5.8µM*	.
CCOC(=O)c1c(NC(=O)CN2C(=O)NC(C)(c3ccccc3)C2=O)sc(C)c1C (stereo unspecified)	10.3µM*	?	-11.3%	?	?	-2.2
O=C(c1csc2ccccc12)N1CCN(c2ccc(Cl)c(Cl)c2)CC1	-185.9%[0.0737 µM]	23.1µM*	0.8%	2.1%	20.6µM*	-12.6
O=C(O)CCN(CCC(=O)O)c1ccc(/C=C/c2ccnc3ccccc23)cc1	.	-24.6%	.	.	-8.0%	.
O=C(Cn1c(=O)n(-c2ccccc2)c(=O)c2ccc(C(=O)NCc3ccc4c(c3)OCO4)cc21)Nc1ccc(Br)cc1F	.	14.6µM*	.	.	?	.
Cc1sc2nc(CSc3ccccc3)nc(N3CCN(C)CC3)c2c1C	13.6%	16.4µM*	0.8%	19.5%	?	.
Cn1nc(SCc2ccccc2)c(=O)[nH]c1=O	.	-16.4%	.	.	-0.6%	3.5
CNc1nc(Oc2ccc3sc(C)nc3c2)c2sccc2n1	.	20.6µM*	.	.	20.6µM*	21.2
SMILES	MCF10A rereplic	TDP1 cell noCPT	BCR signal inh	SW480 rerep	TDP1 cell CPT	IL1B secr inh
CCCC(=O)O[C@]1(C(=O)COC(C)=O)CC[C@H]2C3C[C@H](F)C4=CC(=O)C=CC4(C)[C@@]3(F)[C@@H](O)CC21C (stereo partly specified)	-0.2%	.	.	8.6%	.	.
CCc1ccc(NC(=O)c2ccc3c(=O)n4nc(Nc5ccccc5C)sc4nc3c2)cc1	.	13µM*	.	.	23.1µM*	.
COc1cccc(-c2cnc3c(NC=O)cc(-c4cc(OC)c(OC)c(OC)c4)cn23)c1	.	?	.	.	?	22.1
O=C(c1ccc(OC2CCN(Cc3ccc(F)cc3)CC2)cc1)N1CCCC1	23.0%	-22.0%	0.6%	4.6%	-13.7%	-6.7
Cc1cccn2c(Nc3ccccc3)c(-c3ccccn3)nc12	2.3%	20.6µM*	-1.4%	-1.1%	18.4µM*	-9.1
Cc1ccccc1Oc1cc(NC(=O)CCCn2nc(C)c([N+](=O)[O-])c2C)cc([N+](=O)[O-])c1	1.8%	?	?	23.1%	?	-55.5*
COc1cccc(C(=O)Nc2ccc3c(c2)C(=O)c2ccccc2C3=O)c1	-8.3%	-15.7%	?	22.0%	?	-0.9
O=C1C=CC(=O)N1c1ccc2c(c1)Cc1cc(F)ccc1-2	?	2.06µM*	.	?	1.64µM*	-64.3*
Cc1ccc(/C=N/NC(=O)CNC(=O)c2cccc([N+](=O)[O-])c2C)o1	0.7%	-13.2%	0.6%	-4.7%	-4.8%	-13.0
c1ccc(-c2nc(-c3ccco3)n3ccccc23)cc1	20.6µM*	?	?	?	10.3µM*	-92.2*
CN(Cc1ccco1)Cc1ccc(O)c2ncccc12	11.2%	.	?	?	.	.
CC1=C(C(=O)OC(C)C)C(c2cccc([N+](=O)[O-])c2)C(C(=O)OC2CN(C(c3ccccc3)c3ccccc3)C2)=C(N)N1 (stereo unspecified)	21.1µM*	?	.	?	?	.
O=C1C=C(Nc2ccc(Cl)cc2)CC(c2ccc(Cl)cc2)C1 (stereo unspecified)	-13.2%	?	-4.0%	3.3%	?	-84.8*
CC(C)Cn1c(N)c(C(=O)COC(=O)CCc2nc3ccccc3s2)c(=O)n(C)c1=O	20.1%	14.6µM*	21.4%	-3.9%	?	17.3
CCN(CC)C(=O)[C@H]1C[C@H](CC(=O)NCc2ccco2)C(=O)N2CCc3c([nH]c4cc(-c5ccco5)ccc34)[C@]12C	?	?	?	1.2%	?	-3.3
Cc1cccc(COC[C@H](Cc2ccccc2)N2CCN(C(=O)c3ccc(Cl)c(Cl)c3)CCC2=O)c1	.	?	.	.	?	-65.3*
O=C(c1ccc(F)cc1)N(c1ccccn1)C1CCCCC1	0.2%	?	2.0%	-2.4%	-22.3%	24.1

Screening data from PubChem BioAssay.
